# Experimental data: PubChem BioAssay AID1745848 (National Center for Advancing Translational Sciences (NCATS), 2022)
# In all, about 2,100 compounds went through this assay and about 940 (45%) were called active. Roughly 48% stayed inconclusive and do not appear here. Calls follow the shape of the dose curve; as a rule, active = well fitted inhibition curve with a large enough effect; inconclusive = small, poorly fitted or top-dose-only effect; inactive = no such curve, though single readings can be large or run the other way. So high a share suggests a set chosen from earlier hits. Some of the results follow.
# Test: Confirmatory qHTS for Inhibitors of ATXN expression; also: nearly all actives have a fitted effect of over 65% in size;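 as to activity change, negative = inhibition: 0% = DMSO vehicle wells and -100% = medium-only wells without cells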
# Conditions: ATXN2-luciferase reporter cells, luminescence, 24 h; series mostly up to 11.5 µM; activity change, negative = inhibition: at the top concentration
# Summary of the method: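 Cells carrying ATXN2-luciferase reporter exposed 24 h at 37 C to compound. Viability then read by CellTiter-Fluor (25 uM GF-AFC, 30 min), followed by SteadyGlo luminescence; medium-only wells set 100% inhibition.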
# Potency is read from the fitted curve at half-maximal effect.
Structure (SMILES),Potency,"activity change, negative = inhibition"
Cc1cc(C)c2nc(NNC(=O)c3ccc(S(=O)(=O)N4CC(C)CC(C)C4)cc3)sc2c1 (configuration not stated),3.55 µM (active),
CCN1CC2=C(OC(N)=C(C#N)C2c2cccs2)/C(=C\c2cccs2)C1 (configuration not stated),,-3.24% (inactive)
CCN1CCN(CCCNC(=O)c2ccc(/C=C3/Sc4ccccc4N(Cc4ccccc4F)C3=O)cc2)CC1,28.2 µM (active),
O=C(c1cccc(Cl)c1)c1nn(-c2ccccc2)c(=O)cc1C(F)(F)F,31.6 µM (active),
O=C(CSc1ccc2ccccc2c1)Nc1nc2ccccc2[nH]1,2.82 µM (active),
CCC(=O)NC(C)c1cc(Cl)c2cccnc2c1O (configuration not stated),1.78 µM (active),
Cc1cc(C)cc(NC(=O)/C(C#N)=C/c2cn(CC(=O)NCc3ccco3)c3ccccc23)c1,1.78 µM (active),
CN1CCN(c2cc(-c3cc(O)c4ncccc4c3)ccn2)CC1,12.6 µM (active),
CC(=O)NC(C)c1cc(Cl)c2cccnc2c1O (configuration not stated),3.98 µM (active),
CCN1CCN(C(c2ccc(C(F)(F)F)cc2)c2ccc3cccnc3c2O)CC1 (configuration not stated),3.55 µM (active),
COc1cccc(/C=N/NC(=O)c2c(-c3ccccc3)noc2C)c1O,0.708 µM (active),
Cc1c(C(=O)Nc2ccc(-c3nnc4n3CCCCC4)cc2)oc2c1ccc1ccccc12,3.16 µM (active),
NS(=O)(=O)c1ccc(CCNc2nn3c(-c4cccc(OC(F)(F)F)c4)cnc3s2)cc1,3.55 µM (active),
CCC(=O)NC(c1ccco1)c1cc(Cl)c2cccnc2c1O (configuration not stated),2.82 µM (active),
CCN(CC)c1ccc(/C=N/NC(=O)c2cccc(S(=O)(=O)N3CCOCC3)c2)c(O)c1,0.891 µM (active),
C[C@H]1O[C@@H](O[C@H]2[C@@H](O)C[C@H](O[C@H]3[C@@H](O)C[C@H](O[C@H]4CC[C@@]5(C)[C@H](CC[C@@H]6[C@@H]5C[C@@H](O)[C@]5(C)[C@@H](C7=CC(=O)OC7)CC[C@]65O)C4)O[C@@H]3C)O[C@@H]2C)C[C@H](O)[C@@H]1O,0.282 µM (active),
COc1ccc(C2CC(c3cccc(Cl)c3)=NN2c2ccc(S(N)(=O)=O)cc2)cc1 (configuration not stated),25.1 µM (active),
CCOc1cc(CNCCO)cc(Br)c1OCc1ccccc1,12.6 µM (active),
CN(C)CCNc1ccc2ncn3c4ccc(O)cc4c(=O)c1c23,1 µM (active),
CCn1c2ccccc2c2cc(/C=N/n3cnnc3)ccc21,1.58 µM (active),
C=CCSc1nc2ccccc2n1C(=O)/C=C/c1ccc(OC)c(OC)c1,2.82 µM (active),
Cc1ccc(-n2c(-c3ccccc3)c[n+]3c2CCc2ccccc2-3)c(C)c1,0.794 µM (active),
Cc1sc(NC(=O)c2cc(-c3ccc(Cl)cc3)nc3ccccc23)c(C(N)=O)c1C,7.08 µM (active),

Structure (SMILES),Potency,"activity change, negative = inhibition"
Cc1n(Cc2ccccc2)c2ccccc2[n+]1Cc1ccccc1,,-27.8% (inactive)
Cn1ncc2c(Nc3cccc(Cl)c3)nc(Nc3cccc(Cl)c3)nc21,28.2 µM (active),
O=C1CCCC(O)=C1C=NCc1ccccc1,,19.3% (inactive)
C/C(=N\OCC(=O)N/N=C/c1ccccc1O)c1cccs1,12.6 µM (active),
Cc1cc(C)c(C(O)c2ncc(-c3cccc4ccccc34)[nH]2)c(C)c1 (configuration not stated),,-15.3% (inactive)
Cc1cccc(OCC(=O)NCC(=O)N/N=C/c2cc(Br)cc(Br)c2O)c1,8.91 µM (active),
C=CCOc1ccc(CNc2ccc3[nH]c(=O)[nH]c3c2)cc1OC,,-2% [at 57.5 µM] (inactive)
CCc1ccc(N2CC(C(=O)N/N=C/c3cc([N+](=O)[O-])ccc3O)CC2=O)cc1 (configuration not stated),25.1 µM (active),
COc1ccc2[nH]c3c(N4CCC(O)(c5cccc(C(F)(F)F)c5)CC4)ncnc3c2c1,2.82 µM (active),
CC1(C(=O)N/N=C/c2ccc([N+](=O)[O-])o2)CC1(Br)Br (configuration not stated),22.4 µM (active),
CCOc1ccc(-n2c(-c3ccccc3)c[n+]3c2CCCCC3)cc1,8.91 µM (active),
CC(C)n1c(NCc2cc(Cl)ccc2O)nc2ccccc21,,-14.6% (inactive)
O=C(CN1C(=O)c2ccccc2S1(=O)=O)N1CCc2ccccc21,0.447 µM (active),
Cc1ccc(F)cc1-c1cc2nc(NCCCN(C)C)n(C)c(=O)c2s1,17.8 µM (active),
CCn1c2ccccc2c2cc(/C=N/NC(=O)c3ccc(O)cc3)ccc21,2.24 µM (active),
COc1cc2[nH]c(=O)n(CCCCCC(=O)N3CC=C(c4ccccc4)CC3)c(=O)c2cc1OC,3.16 µM (active),
CCN(c1ccccc1)S(=O)(=O)c1ccc(C(=O)N(CCCN(C)C)c2nc3c(C)cccc3s2)cc1,25.1 µM (active),
CCCCC(=O)NC(c1ccc(N(CC)CC)cc1)c1ccc2cccnc2c1O (configuration not stated),0.355 µM (active),
CCN(CC)C(=O)C1=C(C)N(CCC2=CCCCC2)C(=O)C(CC(=O)NC(c2ccccc2)c2ccccc2)C1 (configuration not stated),,-19.3% (inactive)
COc1cccc2c1C1COC3C4CC(C(=O)O)C(C(C2)N13)N4C (configuration not stated),10 µM (active),
CCCC(=O)NC(c1ccccc1)c1ccc2cccnc2c1O (configuration not stated),2.82 µM (active),
CCOC(=O)c1c(NC(=O)/C=C/C(=O)O)sc(C)c1-c1ccc(Cl)cc1,25.1 µM (active),
CCc1nnc(NC(=O)c2ccc(S(=O)(=O)N(C)Cc3ccccc3)cc2)o1,20 µM (active),

Structure (SMILES),Potency,"activity change, negative = inhibition"
NC(COCc1ccccc1)c1csc(Nc2ccc(C(F)(F)F)cn2)n1 (configuration not stated),31.6 µM (active),
CN(Cc1cnc2nc(N)nc(N)c2n1)c1ccc(C(=O)NC(CCC(=O)O)C(=O)O)c2ccccc12 (configuration not stated),0.1 µM (active),
O=C(Nc1nccs1)c1cccc(N2C(=O)c3cccc4c([N+](=O)[O-])ccc(c34)C2=O)c1,20 µM (active),
COc1ccc(N=Cc2cc3c(cc2O)OC(N)=C(C#N)C3c2ccccc2)cc1 (configuration not stated),,-25.5% (inactive)
Nc1c(C(=O)NCc2ccc(F)cc2)c2nc3ccccc3nc2n1CCCN1CCOCC1,3.16 µM (active),
COc1cc(C(=O)OC(C)C(=O)N2CCc3ccccc3C2)ccc1OCC(=O)N1CCOCC1 (configuration not stated),,4.56% (inactive)
O=C1c2cccc3c([N+](=O)[O-])ccc(c23)C(=O)N1c1ccccn1,3.98 µM (active),
COc1ccc(CC2C(=O)NC(C)C(=O)N(C)C3Cc4ccc(cc4)Oc4cc(ccc4O)CC(C(=O)NC(C)C(=O)NC(C)C(=O)N2C)N(C)C3=O)cc1 (configuration not stated),0.251 µM (active),
COc1ccc(/C=C/C(=O)Nc2cccc(S(=O)(=O)N3CCCC3)c2)cc1OC,,-15.2% (inactive)
CC(C)Nc1nc(-c2ccccn2)nc(-c2ccccc2)c1C#N,,-21.5% [at 57.5 µM] (inactive)
Fc1ccc2[nH]c3c(N4CCc5ccccc5C4)ncnc3c2c1,3.98 µM (active),
O=C1C=C(Nc2ccccc2O)c2ccccc2C1=O,12.6 µM (active),
COc1ccc(Cn2c(O)c(/C=N/NC(=O)c3cccnc3)c3ccccc3c2=O)cc1,14.1 µM (active),
C(=N\NC(=Nc1ccccc1)c1ccccn1)/c1ccccn1,,0.998% [at 57.5 µM] (inactive)
Cc1cc(C)n(-c2nc(NCCN(C)C)c3c4c(sc3n2)COC(C)(C)C4)n1,3.16 µM (active),
Oc1c(Cl)cc(Cl)cc1/C=N/Nc1ncc(Br)cn1,2.51 µM (active),
CCCCC(=O)NC(c1ccc(Cl)cc1Cl)c1ccc2cccnc2c1O (configuration not stated),0.708 µM (active),
O=C(N/N=C/c1cc([N+](=O)[O-])ccc1O)c1cc(-c2ccccc2)nc2ccccc12,3.16 µM (active),
Cc1c(C(=O)NCc2ccc(Cl)c(Cl)c2)sc(=O)n1Cc1ccc(S(C)(=O)=O)cc1,,-22.8% (inactive)
Cc1nc2ccc(NC(=O)c3cccc(S(=O)(=O)N(C)c4ccccc4)c3)cc2s1,3.98 µM (active),
CC(C)CC(=NNC(=O)c1ccncc1)c1cc(Cl)ccc1O,0.708 µM (active),
COc1ccccc1-c1cc(NC=O)c2ncc(-c3ccc(F)cc3)n2c1,22.4 µM (active),
COc1ccc2nc(C)cc(NCc3ccc(F)cc3)c2c1,3.98 µM (active),

Structure (SMILES),Potency,"activity change, negative = inhibition"
Cn1c(SCC(=O)N/N=C/c2ccc([N+](=O)[O-])s2)nnc1-c1ccccc1,17.8 µM (active),
CCOc1ccc(Nc2c3ccccc3nc3ccccc23)cc1,12.6 µM (active),
CCn1c(/C=C/c2ccc([N+](=O)[O-])o2)nc2ccccc2c1=O,7.08 µM (active),
C/C(=N\NC(=O)c1cc(C2CC2)nc2ccccc12)c1ccc(O)cc1O,3.55 µM (active),
CCNc1ccc(Br)cc(C(=O)/C=C/c2ccccc2Cl)c1=O,,0.525% (inactive)
CN(CC(=O)Nc1ccc(Cl)c(C(F)(F)F)c1)C(=O)c1cccnc1Sc1ccccc1,,-17.8% [at 57.5 µM] (inactive)
Cc1cc(C)cc(NC(=O)CCc2nc3sc4c(c3c(=O)[nH]2)CCCC4)c1,0.708 µM (active),
COc1ccc(N(C(=O)c2snc(C(N)=O)c2N)C(C(=O)NCc2ccc(F)cc2)c2ccc(O)cc2)cc1 (configuration not stated),,-19.9% [at 57.5 µM] (inactive)
O=C(CSc1nnc(-c2ccc(Br)cc2)o1)Nc1cccc(C(=O)O)c1,3.16 µM (active),
CCN(CC)c1ccc(/C=N/NC(=O)CNC(=O)C2COc3ccccc3O2)c(O)c1 (configuration not stated),0.251 µM (active),
O=C(COc1ccccc1)NCC(=O)N/N=C/c1ccc(O)cc1O,15.8 µM (active),
CCn1c2ccccc2c2cc(NC(=O)COC(=O)c3cc(S(=O)(=O)N4CCCCC4)ccc3Cl)ccc21,1.58 µM (active),
COc1cccc(CNc2nc3cc(-c4ccc(C(=O)N5CCN(C)CC5)cc4)sc3c(=O)n2C)c1,28.2 µM (active),
O=[N+]([O-])c1ccc(NC(c2ccccc2)c2ccc3cccnc3c2O)cc1 (configuration not stated),1.26 µM (active),
CC(C(=O)c1ccc(-c2ccccc2)cc1)[n+]1cccc(NC(=O)c2ccccc2)c1 (configuration not stated),,-17.3% (inactive)
COc1ccccc1C(=O)NNC(=S)NC(=O)c1ccco1,6.31 µM (active),
COc1cc(OC)c2cc(C(=O)N/N=C/c3cccc(OC)c3O)[nH]c2c1,3.55 µM (active),
O=C(CNC(=O)c1ccccc1F)N/N=C/c1cc(Br)ccc1OC(=O)/C=C/c1ccco1,11.2 µM (active),
CC(=O)c1ccc(NC(=O)COC(=O)c2c3c(nc4ccccc24)/C(=C\c2cccs2)CCC3)cc1,20 µM (active),
COc1ccccc1NC(=S)NC(=O)c1ccc(Cn2cc(Br)cn2)cc1,,-19.7% [at 57.5 µM] (inactive)
COc1cc(NC(=O)N2CCc3nc(Nc4cc(Cl)cc(Cl)c4)ncc3C2)cc(OC)c1OC,3.98 µM (active),
Cc1ccsc1/C=C/C1=Cc2c(sc(NC(=O)CSc3n[nH]c(N)n3)c2C#N)C(C)(C)C1,,-14.6% [at 57.5 µM] (inactive)
O=C(Nc1ccc(F)cc1)Nc1cc(OCC(F)(F)F)cc(OCC(F)(F)F)c1,3.55 µM (active),
